Assay results as given in PubChem BioAssay.
Results filed as inconclusive are left out. Calls of active or inactive are those of the source.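 Rule for the calls, unless noted: active = GFP signal, as percent of the solvent control, above the screen mean plus 3 SD, about 149; inconclusive = no reading because the compound's own fluorescence upset strain identification; inactive = the rest.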

Experiments:
[1] = yeast TOR pathway RPL19A-GFP modulators, primary screen, cell-based, S. cerevisiae, multiplex flow cytometry (AID 1862; in the data active = percent of DMSO control GFP below about 86%;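 note: lower values mimic rapamycin by blocking the RPL19A rise seen in DMSO cells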); conditions: S. cerevisiae RPL19A-GFP strain, flow cytometry fluorescence, 3 h; at 10 µM; stronger effect = lower value
[2] = modulators of MEP2-GFP levels in yeast, primary screen, S. cerevisiae, multiplex flow cytometry (AID 1867;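 active = GFP response, as percent of the DMSO control, above the screen-wide mean plus 3 SD, about 139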;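 note: median GFP channel fluorescence of barcode-gated MEP2-GFP cells measured by flow cytometry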); conditions: S. cerevisiae MEP2-GFP strain, 3 h, at 10 µM, stronger effect = higher value, 100% means same as DMSO wells
[3] = modulators of CIT2-GFP expression in yeast, primary screen, S. cerevisiae, GFP fusion, multiplex flow cytometry (AID 1870;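 active = percent response above a set limit, the screen-wide mean plus 3 SD, cut at about 130% in these data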;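 note: barcoded CIT2-GFP strain pooled with four other GFP strains with rapamycin as positive control; median GFP fluorescence per well over plate mean of DMSO wells so 100% = DMSO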); conditions: 3 h, at 10 µM, stronger effect = higher value
[4] = modulators of LAP4-GFP expression in yeast, primary screen, S. cerevisiae, multiplex flow cytometry (AID 1873); conditions: 3 h, at 10 µM, stronger effect = higher value
[5] = modulators of AGP1-GFP expression in yeast TOR pathway, primary screen, cell-based, multiplex flow cytometry, S. cerevisiae (AID 1887;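 active = GFP signal above the screen-wide mean plus 3 SD, that is over about 124.5% of the solvent control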;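 note: AGP1-GFP fusion strain of S. cerevisiae within a five-strain barcoded multiplex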); conditions: 3 h, at 10 µM, stronger effect = higher value
[6] = inhibitors of CD8+ T cell-vesicle binding, pilot screen, LFA-1/ICAM-1 modulator project, MLPCN validation set, flow cytometry (AID 2523;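 active = response below a set limit, under 55% cells CD8-positive and vesicle-bound, and CD8 cells' 90th-percentile brightness under 279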;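 for vesicle binding response: mean PE anti-B7-1 fluorescence of CD8+ cells relative to row control; 100% = QL9-loaded vesicles with DMSO vehicle in the same plate row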); conditions: 2C mouse CD8+ T cells, at 7 µM, stronger effect = lower value; double positive events: measured here: CD8+/vesicle+ event percentage
[7] = target: Integrin beta-1 (Homo sapiens) + Integrin alpha-4 (Homo sapiens) (UniProt P13612+P05556); experiment: inhibition of HUTS-21 binding to VLA-4, pilot screen, VLA-4 allosteric modulator project, U937 cells, HUTS-21 mAb, flow cytometry, validation set (AID 2674;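 active = inhibition above 50%, about 3 SD of the validation set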;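 note: antibody binding induced by the VLA-4 ligand LDV present at three times its Kd; 0% = LDV ligand with antibody and no compound and 100% = antibody without LDV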); conditions: HUTS-21 LIBS mAb binding, at 6.7 µM, stronger effect = higher value, binding induced by LDV ligand
[8] = superoxide lowering in aged yeast cells, pilot screen, validation compound set (AID 2706;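 active = superoxide response below 65% of plate, a cut near 3 SD across the whole screen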;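 note: yeast exposed to compound for one week at 30 degrees C before staining; 100% = mean of all compound wells on the same plate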); conditions: S. cerevisiae aging, superoxide DHE fluorescence; at 10 µM, stronger effect = lower value
[9] = target: Beta-adrenergic receptor kinase 1 (Homo sapiens) (UniProt P25098); experiment: GRK2 binders displacing RNA aptamer, biochemical, validation, human GRK2, bead flow cytometry (AID 488806;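 active = aptamer binding inhibition above 30%, about 3 SD of noise from non-fluorescent compounds; inactive = inhibition at or below 30%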); conditions: bead-bound GRK2, FAM-aptamer displacement, at 10 µM, stronger effect = higher value
[10] = target: AP-2 complex subunit beta (Homo sapiens) (UniProt P63010); experiment: inhibitors of arrestin peptide binding to AP2, pilot screen, biochemical, validation set, GST-AP2 beads, flow cytometry (AID 504541;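 active = inhibition above 54%, about 3 SD of non-fluorescent compounds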;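 note: AP2 carries R879A mutation and is captured from E. coli lysate; bead-bound FITC arrestin peptide fluorescence measuring arrestin peptide binding to AP2; 0% = DMSO wells and 100% = excess unlabeled arrestin peptide control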); conditions: FITC arrestin peptide, at 10 µM, stronger effect = higher value, AP2 beta2 appendage fragment, R879A mutant
[11] = yeast V-ATPase proton transport modulators, S. cerevisiae, pHLuorin, HTS validation (AID 504600; in the data active = response above about 15%;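 note: plate controls were DMSO for no effect and reference compound for full effect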); conditions: S. cerevisiae pHLuorin cytosolic pH, at 10 µM, stronger effect = higher value
[12] = tested on: anti-desmoglein-3 scFv antibody binding to human DSG3; experiment: inhibitors of anti-DSG3 scFv binding to DSG3, pilot screen, biochemical, validation compound set, bead-based, flow cytometry (AID 588368;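 active = binding below the plate cutoff, the plate median minus 3 SD, with a reading above zero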;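 note: signal is the median channel fluorescence of bead-bound GFP antibody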); conditions: Protein G beads, DSG3-Fc, scFv-GFP binding, at 10 µM, stronger effect = lower value
[13] = inhibitors of fungal efflux pumps CDR1, CDR2, MDR1, pilot screen, validation compound set, multiplex, phenotypic (AID 588506;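 active = efflux inhibition above 0.42, the validation set average plus 4 SD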;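 note: Nile Red retained in cells so higher fluorescence means more efflux inhibition; 0 = negative control wells and 1 = enniatin B 25 µM full block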); conditions: S. cerevisiae pump-expressing triplex, Nile Red efflux flow cytometry; at 10 µM; stronger effect = higher value; the pumps come from Candida albicans
[14] = target: ATP-binding cassette sub-family B member 6 (Homo sapiens) (UniProt Q9NP58); experiment: ABCB6 transporter inhibitors, pilot screen, K562-ABCB6 cells, flow cytometry, validation set (AID 588550;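 active = inhibition above the screen-wide mean plus 3 SD, about 51%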;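 note: 0% = DMSO wells and 100% = benzethonium chloride 70 µM positive control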); conditions: K562-ABCB6 porphyrin accumulation, 1 h, at 10 µM, stronger effect = higher value
[15] = promoters of myeloid differentiation in arrested cells, primary screen, cell-based, GFP/MAC1 double positive, flow cytometry, validation set (AID 588685;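 active = differentiation response of at least 50%, scaled between solvent and reference control, from cells with both markers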;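 note: compound exposure lasts four days before antibody staining and flow analysis; 0% = DMSO wells and 100% = 5 µM fulvestrant positive control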); conditions: ER-HoxA9 marrow cells, stronger effect = higher value, normalized: vehicle 0, fulvestrant 100

AP-2 complex subunit beta (Homo sapiens), sequence (P63010 whole entry, looked up, the tested form may be a part, one chain of several): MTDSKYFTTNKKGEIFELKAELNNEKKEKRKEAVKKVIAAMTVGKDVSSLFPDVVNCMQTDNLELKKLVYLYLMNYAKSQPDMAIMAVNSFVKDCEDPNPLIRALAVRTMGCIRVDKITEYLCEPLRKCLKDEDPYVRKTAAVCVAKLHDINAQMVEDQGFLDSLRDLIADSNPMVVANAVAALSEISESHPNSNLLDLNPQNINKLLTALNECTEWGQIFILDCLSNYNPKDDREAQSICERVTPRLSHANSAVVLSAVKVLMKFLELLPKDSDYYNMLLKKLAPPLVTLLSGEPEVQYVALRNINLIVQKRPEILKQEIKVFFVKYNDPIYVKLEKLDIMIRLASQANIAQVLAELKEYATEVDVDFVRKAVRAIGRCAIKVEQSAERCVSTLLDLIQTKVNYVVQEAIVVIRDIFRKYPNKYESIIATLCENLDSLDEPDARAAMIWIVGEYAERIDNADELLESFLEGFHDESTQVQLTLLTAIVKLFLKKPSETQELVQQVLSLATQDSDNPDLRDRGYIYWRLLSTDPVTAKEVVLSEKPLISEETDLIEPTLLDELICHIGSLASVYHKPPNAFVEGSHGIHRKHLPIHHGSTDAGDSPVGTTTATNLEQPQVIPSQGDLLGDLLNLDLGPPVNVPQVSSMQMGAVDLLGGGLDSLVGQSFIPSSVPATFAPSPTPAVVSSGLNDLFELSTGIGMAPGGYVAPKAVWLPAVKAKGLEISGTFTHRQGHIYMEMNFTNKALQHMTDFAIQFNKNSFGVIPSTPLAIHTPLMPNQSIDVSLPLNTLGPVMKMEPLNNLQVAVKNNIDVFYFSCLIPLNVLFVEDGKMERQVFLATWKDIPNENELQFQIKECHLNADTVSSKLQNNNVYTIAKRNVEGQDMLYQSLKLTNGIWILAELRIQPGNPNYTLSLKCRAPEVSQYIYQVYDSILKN
Beta-adrenergic receptor kinase 1 (Homo sapiens), sequence (P25098 whole entry, looked up): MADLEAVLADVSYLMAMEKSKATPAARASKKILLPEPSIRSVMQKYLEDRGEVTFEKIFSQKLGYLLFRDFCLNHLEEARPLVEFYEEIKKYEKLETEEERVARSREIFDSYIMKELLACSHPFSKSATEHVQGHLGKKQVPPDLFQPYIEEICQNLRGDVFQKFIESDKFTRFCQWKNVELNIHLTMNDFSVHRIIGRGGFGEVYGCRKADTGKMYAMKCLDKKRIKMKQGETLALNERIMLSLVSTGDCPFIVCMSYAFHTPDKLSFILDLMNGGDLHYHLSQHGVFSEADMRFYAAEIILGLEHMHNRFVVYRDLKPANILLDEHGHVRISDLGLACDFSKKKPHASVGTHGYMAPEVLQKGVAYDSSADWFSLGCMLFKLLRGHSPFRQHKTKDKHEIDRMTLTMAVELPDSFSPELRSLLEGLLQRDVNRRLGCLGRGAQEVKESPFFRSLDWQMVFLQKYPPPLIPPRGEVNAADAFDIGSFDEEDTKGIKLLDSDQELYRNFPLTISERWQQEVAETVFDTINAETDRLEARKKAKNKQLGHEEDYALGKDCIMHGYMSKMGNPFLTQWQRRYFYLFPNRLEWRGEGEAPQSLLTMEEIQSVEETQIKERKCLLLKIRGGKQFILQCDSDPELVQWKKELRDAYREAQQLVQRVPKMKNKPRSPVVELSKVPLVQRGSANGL
Integrin beta-1 (Homo sapiens) + Integrin alpha-4 (Homo sapiens), sequence (P05556 whole entry, looked up): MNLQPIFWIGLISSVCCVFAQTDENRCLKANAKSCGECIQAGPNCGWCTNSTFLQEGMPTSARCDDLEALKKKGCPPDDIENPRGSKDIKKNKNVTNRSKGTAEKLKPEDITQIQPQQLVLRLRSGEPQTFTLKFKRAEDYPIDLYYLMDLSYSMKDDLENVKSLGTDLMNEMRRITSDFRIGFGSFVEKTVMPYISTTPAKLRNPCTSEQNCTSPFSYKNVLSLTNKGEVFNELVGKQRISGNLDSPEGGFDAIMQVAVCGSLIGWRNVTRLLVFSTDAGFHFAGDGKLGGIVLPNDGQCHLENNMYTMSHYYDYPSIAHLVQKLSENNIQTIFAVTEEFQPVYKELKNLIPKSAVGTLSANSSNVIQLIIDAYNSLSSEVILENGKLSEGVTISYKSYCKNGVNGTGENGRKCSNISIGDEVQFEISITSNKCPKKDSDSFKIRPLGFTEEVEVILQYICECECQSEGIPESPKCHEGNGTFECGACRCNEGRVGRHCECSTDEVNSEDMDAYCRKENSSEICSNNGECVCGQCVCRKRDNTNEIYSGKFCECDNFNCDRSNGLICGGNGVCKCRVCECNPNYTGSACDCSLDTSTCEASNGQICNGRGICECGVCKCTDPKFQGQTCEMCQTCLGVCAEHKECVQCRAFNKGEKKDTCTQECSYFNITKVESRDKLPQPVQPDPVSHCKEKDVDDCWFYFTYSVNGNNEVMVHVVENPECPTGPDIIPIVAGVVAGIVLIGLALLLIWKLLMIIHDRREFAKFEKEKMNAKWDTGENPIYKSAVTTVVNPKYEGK
Integrin beta-1 (Homo sapiens) + Integrin alpha-4 (Homo sapiens), sequence (P13612 whole entry, looked up): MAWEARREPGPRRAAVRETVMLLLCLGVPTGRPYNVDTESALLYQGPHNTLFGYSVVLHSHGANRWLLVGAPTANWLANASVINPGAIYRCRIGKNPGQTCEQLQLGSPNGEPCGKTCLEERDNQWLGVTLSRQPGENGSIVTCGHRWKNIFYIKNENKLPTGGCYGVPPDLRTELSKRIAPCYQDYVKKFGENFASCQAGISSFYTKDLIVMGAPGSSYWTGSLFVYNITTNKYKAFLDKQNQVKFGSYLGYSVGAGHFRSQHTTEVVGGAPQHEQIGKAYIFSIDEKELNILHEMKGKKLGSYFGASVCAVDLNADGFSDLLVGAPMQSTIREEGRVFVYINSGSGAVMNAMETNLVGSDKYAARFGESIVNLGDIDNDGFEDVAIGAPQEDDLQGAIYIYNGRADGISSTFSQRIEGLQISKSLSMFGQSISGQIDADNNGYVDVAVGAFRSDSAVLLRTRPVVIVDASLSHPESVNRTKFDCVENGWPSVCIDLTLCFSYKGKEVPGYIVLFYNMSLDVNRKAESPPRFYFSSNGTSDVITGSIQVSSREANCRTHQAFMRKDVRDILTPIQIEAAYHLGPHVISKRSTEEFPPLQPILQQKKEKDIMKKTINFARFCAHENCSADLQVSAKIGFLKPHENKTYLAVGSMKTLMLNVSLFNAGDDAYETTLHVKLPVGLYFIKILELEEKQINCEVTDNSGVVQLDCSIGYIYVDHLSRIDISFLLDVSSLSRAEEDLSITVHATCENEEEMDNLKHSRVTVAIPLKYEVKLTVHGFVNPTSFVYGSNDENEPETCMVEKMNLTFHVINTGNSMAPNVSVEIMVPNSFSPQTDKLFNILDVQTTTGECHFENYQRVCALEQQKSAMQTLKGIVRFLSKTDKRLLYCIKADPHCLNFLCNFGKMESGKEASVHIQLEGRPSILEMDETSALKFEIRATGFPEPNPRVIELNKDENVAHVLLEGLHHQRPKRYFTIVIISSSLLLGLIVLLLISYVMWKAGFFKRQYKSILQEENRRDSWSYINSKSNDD
ATP-binding cassette sub-family B member 6 (Homo sapiens), sequence (Q9NP58 whole entry, looked up): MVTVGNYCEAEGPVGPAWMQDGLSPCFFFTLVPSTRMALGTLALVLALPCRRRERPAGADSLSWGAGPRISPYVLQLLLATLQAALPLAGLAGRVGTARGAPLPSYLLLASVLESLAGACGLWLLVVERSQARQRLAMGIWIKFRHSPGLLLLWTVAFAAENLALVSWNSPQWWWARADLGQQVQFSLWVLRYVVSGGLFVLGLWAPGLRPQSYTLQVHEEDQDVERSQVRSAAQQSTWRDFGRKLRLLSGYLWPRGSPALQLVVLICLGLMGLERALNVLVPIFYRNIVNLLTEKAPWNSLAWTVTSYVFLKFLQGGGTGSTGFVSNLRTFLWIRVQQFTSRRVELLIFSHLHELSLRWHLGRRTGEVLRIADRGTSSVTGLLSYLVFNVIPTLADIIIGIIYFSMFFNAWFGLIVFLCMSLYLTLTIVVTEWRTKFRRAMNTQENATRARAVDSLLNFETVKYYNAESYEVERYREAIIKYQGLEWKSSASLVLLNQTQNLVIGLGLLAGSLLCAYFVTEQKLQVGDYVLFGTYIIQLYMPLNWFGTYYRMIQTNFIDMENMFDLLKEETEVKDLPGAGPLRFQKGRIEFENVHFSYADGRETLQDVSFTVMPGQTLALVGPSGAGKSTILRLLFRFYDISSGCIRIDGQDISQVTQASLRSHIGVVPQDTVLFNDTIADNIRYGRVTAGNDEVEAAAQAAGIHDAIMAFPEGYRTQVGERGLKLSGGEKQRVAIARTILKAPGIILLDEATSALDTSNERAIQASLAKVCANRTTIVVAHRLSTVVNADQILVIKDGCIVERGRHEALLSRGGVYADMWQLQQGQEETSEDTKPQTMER

| Compound | percent of DMSO control GFP [1] | GFP response vs DMSO [2] | percent response of DMSO control [3] | GFP response vs DMSO [4] | GFP response, % of DMSO [5] | double positive events [6] | vesicle binding response [6] | inhibition [7] | superoxide response (% of plate) [8] | aptamer binding inhibition [9] | inhibition [10] | response [11] | binding (% of control) [12] | efflux inhibition (fraction of control) [13] | inhibition [14] | differentiation response [15] |
| --- | --- | --- | --- | --- | --- | --- | --- | --- | --- | --- | --- | --- | --- | --- | --- | --- |
| CC(=O)NC1C(OCCOc2ccc(Cl)cc2Cl)OC(COC(C)=O)C(OC(C)=O)C1OC(C)=O (stereo not given) | 103% (inactive) | 102% (inactive) | 108% (inactive) | 91.3% (inactive) | 94.5% (inactive) | 55.1% | 168% (inactive) | 16.6% (inactive) | 108% (inactive) | 3% (inactive) | 8.3% (inactive) | -6.83% (inactive) | 101% (inactive) | -0.2 (inactive) | 9% (inactive) | 20.8% (inactive) |
| COc1ccccc1C1C(C#N)=C(N)Oc2c1oc(CO)cc2=O (stereo not given) | 102% (inactive) | 96.9% (inactive) | 111% (inactive) | 103% (inactive) | 107% (inactive) | 52% | 174% (inactive) | -11.4% (inactive) | 103% (inactive) | 2% (inactive) | -6.41% (inactive) | 2.3% (inactive) | 95.9% (inactive) | 0.03 (inactive) | 9% (inactive) | -11.5% (inactive) |
| C=CCc1cccc2cc(C(=O)Nc3ccc(CC(=O)O)cc3)c(=O)oc12 | 98.6% (inactive) | 106% (inactive) | 94.9% (inactive) | 100% (inactive) | 97.8% (inactive) | 63.1% | 207% (inactive) | -2.11% (inactive) | 141% (inactive) | 2% (inactive) | 28.6% (inactive) | -3.63% (inactive) | 100% (inactive) | 0.1 (inactive) | 5% (inactive) | 7.87% (inactive) |
| CCOC(=O)c1cnc2ccccc2c1NCCO | 108% (inactive) | 99.9% (inactive) | 109% (inactive) | 102% (inactive) | 103% (inactive) | 61.1% | 186% (inactive) | 1.62% (inactive) | 98.1% (inactive) | 0% (inactive) | -2.19% (inactive) | 5.12% (inactive) | 99.8% (inactive) | -0.12 (inactive) | 7% (inactive) | -18% (inactive) |
| O=C(c1ccc(O)cc1)c1ccc(O)cc1O | 101% (inactive) | 108% (inactive) | 104% (inactive) | 101% (inactive) | 99.1% (inactive) | 59.2% | 122% (inactive) | 4.42% (inactive) | 95.7% (inactive) | 3% (inactive) | 45.5% (inactive) | -7.71% (inactive) | 96.9% (inactive) | 0.06 (inactive) | 6% (inactive) | 49.9% (active) |
| COc1ccc(-c2noc(CCc3ccccc3)n2)cc1 | 103% (inactive) | 109% (inactive) | 90% (inactive) | 101% (inactive) | 91.8% (inactive) | 56.4% | 174% (inactive) | 4.42% (inactive) | 99.8% (inactive) | 0% (inactive) | 4.14% (inactive) | -3.58% (inactive) | 111% (inactive) | 0.48 (active) | 0% (inactive) | -0.2% (inactive) |
| COc1cccc(CN2CCN(C(=O)c3ccc(-c4ccccc4)cc3)CC2)c1 | 99.1% (inactive) | 103% (inactive) | 103% (inactive) | 113% (inactive) | 98.8% (inactive) | 52.5% | 189% (inactive) | -6.77% (inactive) | 87.9% (inactive) | 2% (inactive) | -7.96% (inactive) | 5.01% (inactive) | 99.5% (inactive) | 0.22 (inactive) | 7% (inactive) | 4.64% (inactive) |
| Cc1ncc([N+](=O)[O-])n1CC(O)CCl (stereo not given) | 101% (inactive) | 103% (inactive) | 102% (inactive) | 104% (inactive) | 100% (inactive) | 59.5% | 193% (inactive) | 7.22% (inactive) | 101% (inactive) | 4% (inactive) | 24.7% (inactive) | -1.86% (inactive) | 105% (inactive) | -0.09 (inactive) | 8% (inactive) | -0.2% (inactive) |
| CCN(CC)C(=O)c1ccc(O)c(OC)c1 | 94.2% (inactive) | 102% (inactive) | 98.8% (inactive) | 102% (inactive) | 102% (inactive) | 53.9% | 118% (inactive) | 25.9% (inactive) | 89% (inactive) | 0% (inactive) | -2.62% (inactive) | 0.77% (inactive) | 101% (inactive) | 0.29 (inactive) | 15% (inactive) | -9.89% (inactive) |
| COCCCC/C(=N\OCCN)c1ccc(C(F)(F)F)cc1 | 108% (inactive) | 108% (inactive) | 98.8% (inactive) | 93.3% (inactive) | 105% (inactive) | 60.3% | 182% (inactive) | 10% (inactive) | 102% (inactive) | -7% (inactive) | -0.39% (inactive) | 1.1% (inactive) | 91.7% (inactive) | 0.18 (inactive) | 3% (inactive) | 139% (active) |
